Screening results: PubChem BioAssay, National Center for Advancing Translational Sciences (NCATS)
D2 PAM-1 = Beta-Arrestin HTS for Positive Allosteric Modulators of the Human D2 Dopamine Receptor: Potentiators | D(2) dopamine receptor (Homo sapiens), P14416 | DiscoveRx D2 beta-arrestin cells, luminescence, 90 min; 100% = 57 uM dopamine signal | potentiation, % (test concentration not listed) | hit rate 0.23% among 360,000 | AID 624464, 2012; in the data active = potentiation above about 50%; inconclusive = mostly about 30% to 49%
Target sequence (P14416 whole entry, looked up): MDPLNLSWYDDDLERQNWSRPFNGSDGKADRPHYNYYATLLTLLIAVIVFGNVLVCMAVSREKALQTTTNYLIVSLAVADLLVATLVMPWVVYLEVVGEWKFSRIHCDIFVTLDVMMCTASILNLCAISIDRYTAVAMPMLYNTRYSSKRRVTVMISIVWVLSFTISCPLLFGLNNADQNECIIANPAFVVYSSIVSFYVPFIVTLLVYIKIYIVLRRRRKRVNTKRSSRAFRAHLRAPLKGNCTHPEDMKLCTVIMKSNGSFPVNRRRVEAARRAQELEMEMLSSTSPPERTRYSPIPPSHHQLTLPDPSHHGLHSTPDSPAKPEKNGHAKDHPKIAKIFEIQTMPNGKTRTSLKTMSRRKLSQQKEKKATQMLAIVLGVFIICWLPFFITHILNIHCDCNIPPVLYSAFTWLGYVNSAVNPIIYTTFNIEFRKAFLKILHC
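PathHunter beta-arrestin assay in DiscoveRx D2 cells. Compounds were added with an EC20 of dopamine (50 nM final) for 90 min at 37 deg C. Luminescence was read 1 h after detection reagent, with 57 uM dopamine as the EC100 control.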
D2 antagonist = HTS Assay for Allosteric Antagonists of the Human D2 Dopamine Receptor: Primary Screen for Antagonists | D(2) dopamine receptor (Homo sapiens), P14416 | HEK293 TREx D2 cells, calcium flux, dopamine EC80 | inhibition, % at 10 µM | hit rate 2% among 340,000 | AID 485344, 2010; in the data active = inhibition above about 30%; inactive = below that, where a call was filed
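Compounds are added to dye-loaded, induced HEK293 T-REx cells coupled to calcium release via D2; after a 3 min kinetic read an EC80 dopamine stimulus is given and fluorescence is recorded for 3 more min.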
D2 PAM-2 = HTS Assay for Positive Allosteric Modulators of the Human D2 Dopamine Receptor: Primary Screen for Potentiators | D(2) dopamine receptor (Homo sapiens), P14416 | HEK293 T-REx D2, calcium flux, EC20 dopamine potentiation | hit rate 0.34% among 340,000 | potentiation, % at 10 µM;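 active = potentiation over 3 SD above the plate norm, cut at about 30% in these data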
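Calcium flux readout, no-wash dye, 1 read/s. Inducible HEK293 Trex D2 line, overnight 30 C. Compound alone 180 s (agonist flags), then EC20 dopamine, another 180 s to score potentiation.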
D2 ag-1 = Beta-Arrestin HTS for Positive Allosteric Modulators of the Human D2 Dopamine Receptor: Agonists; D(2) dopamine receptor (Homo sapiens), P14416; DiscoveRx PathHunter D2 beta-arrestin, luminescence, 90 min; 100% = 57 uM dopamine signal; activation, % (no concentration beside the values); hit rate 0.084% among 360,000; in the data active = activation above about 40%; inconclusive = between about 15% and that limit
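DiscoveRx PathHunter D2 beta-arrestin cells (2,100/well) attached overnight, then compound-stimulated 90 min at 37 C in HBSS/10 mM HEPES/0.1% Tween-20 buffer; beta-galactosidase complementation read by luminescence after 1 h at ambient temperature. Dopamine 57 uM final (EC100) as control.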
D2 ag-2 = HTS Assay for Allosteric Agonists of the Human D2 Dopamine Receptor: Primary Screen for Agonists. D(2) dopamine receptor (Homo sapiens), P14416. HEK293 T-REx D2 cells, calcium flux agonist mode. activation, % at 2 µM. hit rate 0.53% among 340,000;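 active = activation over 3 SD above normal in the single-dose calcium agonist read, cut at about 30% in these data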
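Agonism scored from kinetic calcium signal (1 read/sec, 180 s) following compound pin transfer, after a 10 s baseline. Cells: HEK293 Trex line expressing inducible D2 receptor coupled to calcium, dye-loaded after overnight culture at 30 C.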
Large screens that a line does not name were inactive; ! = not active in a repeat. A selection: hits, their analogues and other compounds. The true share with any hit is near 2.4%.

CCC1(C)OC(c2ccccc2)=C/C(=C/C=C2C(=O)NC(=O)NC2=O)O1 (centres undefined)	D2 antagonist 43
CC(/C=C(\C)Nc1ccccc1)=Nc1ccccc1	D2 PAM-2 37
Cc1ccc(-n2c(=O)[nH]c3ccc(Br)cc3c2=O)cc1	none (no result: D2 PAM-1, D2 antagonist, D2 ag-1)
CCOC(=O)CC1=C(C(=O)OCC)C2(C(=O)Nc3ccccc32)C(C#N)=C(N)O1 (centres undefined)	D2 PAM-1 75
COC(=O)C(O)(c1ccc(NC(=S)NC(=O)c2ccc(Cl)cc2Cl)c(C)c1)C(F)(F)F (centres undefined)	none
C[C@]12CCC3C(CC[C@H]4C[C@@H](O)CC[C@]34C)[C@H]1CC[C@H]2O (some centres undefined)	none (no result: D2 antagonist, D2 PAM-2, D2 ag-2)
Cc1ccc(CN2C3CCCC2CC(NC(=O)Nc2cccc(F)c2)C3)cc1 (centres undefined)	D2 antagonist 75
COc1cccc(CNCCc2c[nH]c3ccccc23)c1	D2 antagonist 46
COc1cc(OC)c(OC)cc1CN1CCN(C(=O)COc2ccc3ccccc3c2)CC1	none
Cc1ccccc1-n1c(/C=C/c2ccccc2F)nc2ccccc2c1=O	none (no result: D2 PAM-1, D2 antagonist, D2 ag-1)
Cc1ccc(-n2c(/C=C/c3ccc(Br)s3)nc3ccccc3c2=O)cc1	none (no result: D2 PAM-1, D2 antagonist, D2 ag-1)
COC(=O)C1=C(c2ccccc2OCc2ccccc2)C[C@@H]2CC[C@H]1N2C(=O)NCc1cccc(F)c1	none
CCN1/C(=C\C=C\C2=[N+](CC)c3ccccc3C2(C)C)C(C)(C)c2ccccc21	D2 ag-2 50
CC(=O)N1CCC2(CC1)CC(=O)c1cc(OCC(=O)N3CCC4(CC3)OCCO4)ccc1O2	D2 PAM-2 31
Cc1cc(O)c(CN2CC=C(c3ccccc3)CC2)cc1C(C)C	D2 antagonist 75
COc1ccc(N2C(=O)NC(=O)/C(=C/c3ccc(N4CCOCC4)cc3)C2=O)cc1	none (no result: D2 PAM-1, D2 ag-1)
Cc1sc2ncn(CC(=O)N3CCC4(CC3)OCCO4)c(=O)c2c1C	D2 PAM-2 30
COC(=O)C(O)(c1ccc(NC(=S)NC(=O)c2ccc(Cl)cc2Cl)cc1)C(F)(F)F (centres undefined)	D2 PAM-2 32
COc1ccccc1CN1CCN(C(=O)COc2ccccc2)CC1	D2 antagonist 33
COc1ccc(OCC(=O)N2CCN(Cc3ccc(SC)cc3)CC2)cc1	D2 antagonist 46, D2 PAM-2 34!
CC(=O)N1CCC2(CC1)CC(=O)c1cc(OCC(=O)N3CCN(C)CC3)ccc1O2	none
CCCCC1(CN2CCCC2=O)C(=O)NC(=O)NC1=O	D2 antagonist 45
O=C(CCCN1CCC2(CC1)C(=O)NCN2c1ccccc1)c1ccc(F)cc1	D2 antagonist 71, D2 ag-2 76 (no result: D2 PAM-1, D2 PAM-2, D2 ag-1)
CCn1cc(C=C2C(=O)NC(=O)NC2=O)c2ccccc21	D2 antagonist 38
CSc1ccc(C(=O)C2CCCN(CCCn3cccn3)C2)cc1 (centres undefined)	D2 antagonist 36
CN1CCC(OC(=O)C2c3ccccc3Oc3ccccc32)CC1	D2 antagonist 33
c1ccc2c(c1)Nc1ccccc1S2	D2 PAM-1 68, D2 ag-1 inconclusive
COc1ccc(C(=O)N2CCCC2=O)cc1	D2 antagonist 40
CC(C)N1CCN(c2ccc(O)cc2)CC1	none
CCN(CC)C(=O)c1ccc(NC(=O)CCn2nc(-c3ccc(C)cc3)c3ccccc3c2=O)cc1	none (no result: D2 PAM-1, D2 antagonist, D2 ag-1, D2 ag-2)
CC(C)N1CCOC(c2ccc(O)c(O)c2)C1 (centres undefined)	D2 PAM-1 60, D2 ag-1 83 (no result: D2 antagonist, D2 PAM-2, D2 ag-2)
O=C1NC(=O)[C@]2(Cc3ccccc3N3CCN(c4ccccc4)CC32)C(=O)N1Cc1ccccc1 (some centres undefined)	D2 antagonist 40, D2 ag-1 inconclusive, D2 ag-2 35
Cc1cc(NC(=O)c2cccn(Cc3cccc([N+](=O)[O-])c3)c2=O)no1	none (no result: D2 PAM-1, D2 antagonist, D2 ag-1)
CCCC12CN3CC(C)(CN(C1)C3c1c(C)[nH]c(=O)[nH]c1=O)C2=O (centres undefined)	none (no result: D2 PAM-1, D2 antagonist, D2 ag-1)
O=C1Nc2ccccc2Sc2ccccc21	none
Cc1ccc(Cn2cccc(C(=O)Nc3nc4ccc(C)cc4s3)c2=O)cc1	none (no result: D2 PAM-1, D2 antagonist, D2 ag-1)
